In PubChem BioAssay:
Unmarked numbers belong to inactive results. For some assays here: Results with a measured potency or affinity are listed apart. The source made the active and inactive calls. Unless noted, no rule for the calls is given here.

Assays:
[1] = antimalarial activity against Dd2 strain (AID 2302;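 active = growth inhibition above 50% at the single 2 µM test dose, taken to imply half-maximal potency below 2 µM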;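 also: 0% = DMSO untreated growth and 100% = chloroquine plus artemisinin killed control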); conditions: P. falciparum Dd2 in RBCs, LDH growth readout, 72 h; at 2 µM; active compounds read high
[2] = human hepatoma cell viability loss – ATP luminescence, cytotoxicity control for P. falciparum antimalarial project, primary screen (AID 2303;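 active = inhibition above 50%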;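 also: 0% = DMSO wells and 100% = digitonin-killed cells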); conditions: HepG2 viability, 24-48 h, at 10 µM, active compounds read high
[3] = target: L-lactate dehydrogenase (Plasmodium falciparum (isolate CDC / Honduras)) (UniProt Q27743); experiment: PfLDH activity inhibition – cell lysate, 3D7 strain, counter-screen for P. falciparum growth inhibition project (AID 2304);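 also: 0% = vehicle and 100% = reference inhibitor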; conditions: P. falciparum 3D7 crude extract, LDH APAD/NBT absorbance; at 2 µM; active compounds read high
[4] = inhibition of 3D7 malaria parasite growth – strain 3D7 (AID 2306);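 also: 0% = DMSO wells and 100% = chloroquine plus artemisinin control wells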; conditions: P. falciparum 3D7 erythrocytic growth, LDH absorbance, 72 h; at 2 µM; active compounds read high
[5] = target: Calcium-dependent protein kinase 1 (Plasmodium falciparum (isolate 3D7)) (UniProt P62344); experiment: PfCDPK1 kinase inhibitors, biochemical, TCAMS library (AID 1159585; cut-off not given, nearly all actives have IC50 up to about 0.98 µM;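 also: inhibitors leave more ATP so luminescence rises with inhibition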); conditions: recombinant PfCDPK1, Kinase-Glo ATP depletion luminescence
[6] = target: Plasmodium falciparum protein kinase 6 (PK6, PF3D7_1337100) (UniProt Q8IDW1); experiment: PfPK6 kinase inhibitors, biochemical, TCAMS library (AID 1159586); conditions: recombinant PfPK6, Kinase-Glo ATP depletion luminescence
[7] = target: Protein kinase 7 (PK7), Plasmodium falciparum 3D7 (PF3D7_0213400) (UniProt Q7YTF7); experiment: inhibition of Plasmodium PK7 catalytic activity – biochemical, TCAMS antimalarial set, Kinase-Glo luminescence (AID 1159587); conditions: recombinant PfPK7, Kinase-Glo ATP depletion luminescence
[8] = target: Calcium-dependent protein kinase 4 (Plasmodium falciparum (isolate 3D7)) (UniProt Q8IBS5); experiment: PfCDPK4 kinase inhibitors, biochemical, TCAMS library (AID 1159588; cut-off not given, nearly all actives have IC50 up to about 0.91 µM); conditions: recombinant PfCDPK4, Kinase-Glo ATP depletion luminescence
Chain of Calcium-dependent protein kinase 4 (Plasmodium falciparum (isolate 3D7)) (Q8IBS5 whole entry, looked up): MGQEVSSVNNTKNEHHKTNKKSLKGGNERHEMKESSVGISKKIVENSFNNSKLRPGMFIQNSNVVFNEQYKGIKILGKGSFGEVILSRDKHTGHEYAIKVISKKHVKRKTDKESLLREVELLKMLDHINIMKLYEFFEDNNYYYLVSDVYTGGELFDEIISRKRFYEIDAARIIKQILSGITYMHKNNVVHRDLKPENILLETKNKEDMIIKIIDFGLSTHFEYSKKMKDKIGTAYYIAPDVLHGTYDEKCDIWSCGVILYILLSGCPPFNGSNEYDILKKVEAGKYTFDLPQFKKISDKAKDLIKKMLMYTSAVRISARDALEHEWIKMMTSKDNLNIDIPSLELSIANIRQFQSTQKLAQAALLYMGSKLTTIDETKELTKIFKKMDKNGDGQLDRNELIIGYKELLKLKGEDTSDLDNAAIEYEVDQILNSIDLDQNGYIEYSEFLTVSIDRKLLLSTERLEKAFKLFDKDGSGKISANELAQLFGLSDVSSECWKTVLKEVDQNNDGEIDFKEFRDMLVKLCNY

Chain of Calcium-dependent protein kinase 1 (Plasmodium falciparum (isolate 3D7)) (P62344 whole entry, looked up): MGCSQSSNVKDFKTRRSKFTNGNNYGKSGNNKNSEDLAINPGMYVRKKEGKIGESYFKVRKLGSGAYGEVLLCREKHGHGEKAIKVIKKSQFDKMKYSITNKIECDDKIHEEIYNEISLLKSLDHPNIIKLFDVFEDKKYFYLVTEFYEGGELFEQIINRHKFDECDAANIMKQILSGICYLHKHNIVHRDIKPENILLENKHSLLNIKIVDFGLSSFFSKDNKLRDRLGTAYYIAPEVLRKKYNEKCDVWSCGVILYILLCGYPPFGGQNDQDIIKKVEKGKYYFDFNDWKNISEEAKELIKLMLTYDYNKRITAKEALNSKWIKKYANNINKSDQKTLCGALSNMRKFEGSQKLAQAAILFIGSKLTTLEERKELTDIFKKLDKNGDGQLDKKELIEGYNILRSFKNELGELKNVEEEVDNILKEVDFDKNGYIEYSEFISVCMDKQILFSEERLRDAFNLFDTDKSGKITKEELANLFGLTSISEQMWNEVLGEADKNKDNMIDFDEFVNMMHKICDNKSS
Chain of Plasmodium falciparum protein kinase 6 (PK6, PF3D7_1337100) (Q8IDW1 1-305): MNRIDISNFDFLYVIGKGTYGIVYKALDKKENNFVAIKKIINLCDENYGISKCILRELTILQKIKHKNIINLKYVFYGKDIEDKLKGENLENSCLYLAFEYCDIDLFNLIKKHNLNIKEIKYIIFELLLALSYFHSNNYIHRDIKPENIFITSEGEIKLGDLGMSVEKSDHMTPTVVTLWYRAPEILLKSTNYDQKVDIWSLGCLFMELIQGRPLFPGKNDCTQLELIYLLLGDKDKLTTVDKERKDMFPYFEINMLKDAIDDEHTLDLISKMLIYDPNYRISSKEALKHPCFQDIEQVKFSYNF
Chain of Protein kinase 7 (PK7), Plasmodium falciparum 3D7 (PF3D7_0213400) (Q7YTF7 1-343): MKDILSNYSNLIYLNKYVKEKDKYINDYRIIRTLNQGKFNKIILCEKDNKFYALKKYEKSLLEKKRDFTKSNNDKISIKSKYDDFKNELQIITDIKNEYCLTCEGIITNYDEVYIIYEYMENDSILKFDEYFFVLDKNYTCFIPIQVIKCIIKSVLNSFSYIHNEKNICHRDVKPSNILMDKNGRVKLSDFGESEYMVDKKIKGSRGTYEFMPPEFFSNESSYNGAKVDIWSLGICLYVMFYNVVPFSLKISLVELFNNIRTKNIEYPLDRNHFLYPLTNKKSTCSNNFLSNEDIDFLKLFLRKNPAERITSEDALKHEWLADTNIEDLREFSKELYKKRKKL
Chain of L-lactate dehydrogenase (Plasmodium falciparum (isolate CDC / Honduras)) (Q27743 whole entry, looked up): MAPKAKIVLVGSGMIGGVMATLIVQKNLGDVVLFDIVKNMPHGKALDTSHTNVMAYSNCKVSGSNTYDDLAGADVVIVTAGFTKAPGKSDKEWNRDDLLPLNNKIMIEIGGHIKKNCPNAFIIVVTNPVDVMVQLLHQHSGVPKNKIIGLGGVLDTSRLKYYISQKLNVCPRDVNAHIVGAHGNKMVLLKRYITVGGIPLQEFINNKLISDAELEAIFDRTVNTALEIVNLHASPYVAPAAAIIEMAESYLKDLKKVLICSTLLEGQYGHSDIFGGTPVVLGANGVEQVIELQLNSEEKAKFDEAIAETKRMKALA

| Structure (SMILES) | growth inhibition [1] | inhibition [2] | inhibition [3] | growth inhibition [4] | outcome [5] | outcome [6] | outcome [7] | outcome [8] |
| --- | --- | --- | --- | --- | --- | --- | --- | --- |
| c1ccc2[nH]c(-c3ccc(-c4ccc(CN5CCN(CCN6CCOCC6)CC5)cc4)s3)nc2c1 | 100% (active) | 39% | -2% | 100% (active) | inactive | inactive | inactive | inactive |
| CCCCNc1c(CC)c(C)c(C#N)c2nc3ccccc3n12 | 100% (active) | 3% | -5% | 100% (active) | inactive | inactive | inactive | inactive |
| CC(CN(C)C)C(=O)Nc1ccc(-c2ccc(-c3nc4ccccc4[nH]3)cc2)cc1 (configuration not stated) | 83% (active) | 2% | -3% | 99% (active) | inactive | inactive | inactive | inactive |
| O=C(Nc1cccc(CN2CCCN(Cc3ccc4c(c3)OCO4)CC2)c1)c1ccc2ccccc2c1 | 14% | 7% | -2% | 86% (active) | inactive | inactive | inactive | inactive |
